# Most compounds without a hit are left out; they make up all but 3% or so of the library.
# Glyco luc inh: N-linked glycosylation inhibition. D54 ERlucT glycosylation luciferase reporter, 24 h; percent of 100 nM tunicamycin response. AID 588692. actives 0.23% (n = 360,000). reporter increase, % at 12.5 µM;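 active = mean luciferase reporter signal, scaled so untreated is 0 and the glycosylation-blocking control 100, at or above a set limit in every replicate; inconclusive = mean reaches the limit but not every replicate does; inactive = mean below the limit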;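 note: luciferase carries N-glycosylation sites so blocking glycosylation raises the light; 0% = median of neutral control wells and 100% = median of 100 nM tunicamycin wells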
# esBAF inh: blocks esBAF chromatin remodeling in mouse ES cells. reporter increase, % at 12.5 µM. Bmi1-luciferase knock-in reporter, 24 h; 100% = twice the neutral-well signal. AID 602393. actives 2% (n = 350,000); in the data active = activation above about 40%; inconclusive = no clear call, values can overlap the other calls;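 note: 0% = median of the plate's neutral control wells and 100% = double that signal; a rise in the Bmi1 reporter signal indicates esBAF inhibition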
# PfHsp90 yeast 2: inhibits growth of yeast expressing Plasmodium falciparum Hsp90; S. cerevisiae expressing PfHsp90, BacTiter-Glo ATP, 48 h; yeast lacking PDR1 and PDR3 efflux regulators; inhibition, % at 9.4 µM; actives 0.32% (n = 310,000); AID 504621;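 active = every replicate shows inhibition above about 80%, whatever the replicate mean, limit read from the data; inconclusive = mean inhibition reaches the set limit but some replicate falls short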;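 note: 0% = DMSO neutral controls and 100% = 20 µM radicicol positive controls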
# Vif inh: inhibitors of HIV Vif; HEK293T cells, Vif self-association by quenched fluorescence, imaging, 24 h; inhibition, % at 7.49 µM; actives 0.35% (n = 340,000); AID 602346; in the data active = inhibition above about 50%, passing the limit was not always enough; inconclusive = no clear call, values can overlap the other calls; inactive = below about 31%
# Wnt act: activators of Wnt/beta-catenin signaling. activation, % at 9.35 µM. Wnt/beta-catenin reporter cell assay, activator, plate reader. actives 1.2% (n = 300,000); in the data active = activation above about 30%, passing the limit was not always enough; inconclusive = no clear call, values can overlap the other calls;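 note: 0% = neutral control wells and 100% = positive control wells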
# MITF TRPM1 HTS: activators of MITF-driven TRPM1 promoter activity in SK-MEL-5 cells. SK-MEL-5 TRPM1-promoter luciferase, 24 h; % of positive control, neutral wells = 0. actives 0.75% (n = 300,000). AID 588334. activation, % at 12.5 µM;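 active = mean activation of at least 80% with every replicate also reaching 80%; inconclusive = mean reaches 80% but some replicate falls short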;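 note: 0% = neutral control wells and 100% = parthenolide positive control wells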
# An asterisk follows results filed as active; i = inactive; ? = inconclusive; nt = no result shown.
SMILES,Glyco luc inh,esBAF inh,PfHsp90 yeast 2,Vif inh,Wnt act,MITF TRPM1 HTS
COc1ccc(-c2nnsc2N2C(=O)c3ccccc3C2=O)cc1,1,2,nt,32,4,nt
Cc1cc(NC(=O)c2ccccc2)sc1C,-6,10,-8,nt,54*,28
COCCNS(=O)(=O)c1ccc(-c2ccc(Cl)cc2)cc1,1,nt,15,-5,0,-1
Cc1ccc(CNCC(O)(c2ccccc2)c2ccccc2)cc1,0,6,50,-3,2,-4
Cc1nc2ccc(NC(=O)c3ccc(S(=O)(=O)N(C)c4ccccc4)cc3)cc2s1,-6,nt,-9,-2,-2,-19
CCN(CC)S(=O)(=O)c1ccc(N2CCOCC2)c(NC(=O)c2[nH]c(C)c(C(C)=O)c2C)c1,63*,0,2,0,15,-10
CC(=O)c1ccc(S(=O)(=O)N(Cc2cc3cc4c(cc3[nH]c2=O)OCCO4)CC2CCCO2)cc1 (stereo not given),2,46*,-7,24,10,49
O=C(NC1CCCCC1)c1ccc(-c2cccc([N+](=O)[O-])c2)o1,14,nt,-8,nt,32*,116*
CCc1cccc(CC)c1NC(=O)NC1CCCCC1,1,-1,4,4,-5,4
CCOc1ccc(C(C)=O)cc1COc1cccnc1[N+](=O)[O-],30*,-12,25,-9,-3,-20
Cc1cc(/C=C2/C(=O)N(C)C(=S)N2C)c(C)n1C1CC1,3,10,29,9,-1,68
Cc1cc(C(=O)CSc2n[nH]c(N)n2)c(C)n1-c1ccc(F)cc1,-3,31,nt,-6,28,50
O=C(N/N=C/c1c[nH]c2ccc(Br)cc12)c1ccn(Cc2ccc(Cl)cc2Cl)n1,-2,0,6,-7,nt,-8
c1ccc(Nc2nc(-c3ccccn3)cs2)cc1,-10,25,-8,3,40*,6
Cn1cccc1-c1cc(C(=O)N/N=C/c2ccc([N+](=O)[O-])cc2)[nH]n1,-1,1,-24,70*,-1,-24
CC(C)C(=O)Nc1ccc2nn(-c3ccc(F)cc3)nc2c1,-16,2,-20,-2,nt,nt
COc1ccc(Cc2nc3ccc(C(=O)NC(C)C)cc3o2)cc1,0,51*,-2,-1,27,nt
O=C(O)CCC(=O)Nc1ccc2c(c1)Cc1cc(NC(=O)CCC(=O)O)ccc1-2,-3,2,-35,11,-1,0
COc1ccc(-c2cc3ccccc3oc2=O)cc1NC(=S)NC(=O)c1ccc2c(c1)OCCO2,70*,24,-14,20,nt,-23
CCCCN1CC(O)=C(c2nc3ccccc3[nH]2)C1=N,3,58*,-22,1,22,65
O=C1S/C(=C\c2ccc(N3CCOCC3)o2)C(=O)N1c1ccccc1,-1,0,-127,23,-4,61
COc1ccc(Nc2nc(Nc3ccc(OC)cc3)nc(-n3[nH]c(=O)c(C)c3C)n2)cc1,-1,17,nt,56*,nt,nt
CCN(C1CCCCC1)S(=O)(=O)c1ccc(S(=O)(=O)NCCc2ccncc2)cc1,0,4,nt,4,nt,3
CCCc1cc(C(=O)Nc2cc(C)ccc2O)no1,3,57*,19,-3,-11,71
O=c1c2ccccc2nc(N/N=C/c2ccc(O)cc2)n1O,2,47*,-3,16,nt,38
SMILES,Glyco luc inh,esBAF inh,PfHsp90 yeast 2,Vif inh,Wnt act,MITF TRPM1 HTS
Cc1ccc(SCCN2CCC(C(C)(C)C)CCC2=O)cc1 (stereo not given),-3,25,-2,0,9,46
C(C#CCCCCCCCCC[n+]1ccccc1)#CCCCCCCCCC[n+]1ccccc1,13,-35,121*,2,nt,-100
O=C(Nc1ccc(N2CCCC2)c(Cl)c1)c1ccc(Br)o1,-6,76*,-15,1,nt,76
Cc1nc2ccccc2c(=O)n1Nc1cccc(Cl)c1,2,nt,-24,nt,-5,-3
COC(=O)c1cccc(OCC(O)Cn2ccnc2)c1 (stereo not given),0,-1,6,-3,-1,-12
O=C(Nc1cccc(NC(=O)c2ccc(-c3ccc(Br)cc3)o2)c1)c1ccccc1,0,nt,-16,1,nt,43
COc1cc(SC)ccc1C(=O)Nc1nc(C)cc(C)n1,1,7,4,19,3,nt
Cc1cc(/C=N/NC(=O)c2ccc(O)cc2)c(C)n1C1CC1,-2,-3,-4,-7,-7,2
Fc1cccc(/C=N/Nc2ncnc3nc[nH]c23)c1,3,-22,22,15,28,73
O=C(Nc1ccc2c(c1)OCCO2)c1ccccc1Cl,-10,-10,nt,nt,40*,nt
Cc1ccc(-c2nc3ccccc3[nH]2)cc1NC(=O)c1ccc2c(c1)OCO2,1,45*,-3,5,nt,28
Cc1c(NC(=O)/C=C/c2cn(-c3ccccc3)nc2-c2ccc(F)cc2)c(=O)n(-c2ccccc2)n1C,13,7,-29,-3,0,6
CC(=O)Nc1ccc(NC(=O)c2ccc(-c3ccccc3Cl)o2)cc1,1,43*,2,nt,4,57
CCOc1ccc2nc(NCCNC(=O)Nc3ccccc3)c(C#N)cc2c1,12,3,nt,57*,-21,nt
C=CCn1c(O)c(C2=c3ccccc3=NC2=O)c2ccccc21,10,3,110*,6,-15,nt
C[C@H](CO)N1C[C@H](C)[C@@H](CN(C)S(=O)(=O)c2ccccc2)Oc2ccc(NS(=O)(=O)c3cccs3)cc2C1=O,3,-1,5,nt,-4,6
COc1ccc([C@H]2CC(=O)C=C(c3cccc(OC)c3)C2)cc1,-3,-1,-26,-2,-2,5
C[C@@H]1CN([C@@H](C)CO)C(=O)c2cc(-c3cccc(F)c3)cnc2O[C@@H]1CN(C)C(=O)Nc1cc(F)ccc1F,nt,8,nt,nt,nt,nt
Nc1ccc2cc3ccccc3cc2c1,2,49*,-15,i,9,?
COc1ccc(-c2c(C)nn(-c3ccccc3)c2N)cc1OC,1,0,4,3,nt,2
Cc1nc(-c2ccccc2)nc(Cl)c1Cl,0,-4,-10,-3,-3,-15
O=C(N/N=C/c1ccc(Cl)c([N+](=O)[O-])c1)c1ccc2c(c1)OCCO2,-5,7,-23,-2,3,12
Cc1cccc(C)c1NC(=O)CN,3,-8,-8,7,45*,-4
Cc1ccc(Nc2cc(C)c3c(O)cccc3n2)cc1C,-11,25,-9,3,1,111*
Cc1ccc(-n2c(-c3ccc(Br)cc3)c[n+]3c2CCc2ccc4cccnc4c2-3)cc1,40*,-56,-20,-2,nt,-97
